Screens as filed in PubChem.
The sample as a whole holds a higher share of hits than the screen did.
IDE exosite inh: exo-site inhibitors of human IDE, primary screen, biochemical, fluorescence anisotropy, probe displacement | Insulin-degrading enzyme (Homo sapiens), P14735 | purified IDE, FL-6b probe fluorescence polarization; hits give low values | z-score at 20 µM | 6.3% of 17,000 active;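 active means z-score of -3 or lower, meaning strong loss of probe binding signal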;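 further: His-tagged human IDE residues 42-1019 made in E. coli with 30 nM FL-6b probe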
Target sequence (P14735 42-1019 limits assumed): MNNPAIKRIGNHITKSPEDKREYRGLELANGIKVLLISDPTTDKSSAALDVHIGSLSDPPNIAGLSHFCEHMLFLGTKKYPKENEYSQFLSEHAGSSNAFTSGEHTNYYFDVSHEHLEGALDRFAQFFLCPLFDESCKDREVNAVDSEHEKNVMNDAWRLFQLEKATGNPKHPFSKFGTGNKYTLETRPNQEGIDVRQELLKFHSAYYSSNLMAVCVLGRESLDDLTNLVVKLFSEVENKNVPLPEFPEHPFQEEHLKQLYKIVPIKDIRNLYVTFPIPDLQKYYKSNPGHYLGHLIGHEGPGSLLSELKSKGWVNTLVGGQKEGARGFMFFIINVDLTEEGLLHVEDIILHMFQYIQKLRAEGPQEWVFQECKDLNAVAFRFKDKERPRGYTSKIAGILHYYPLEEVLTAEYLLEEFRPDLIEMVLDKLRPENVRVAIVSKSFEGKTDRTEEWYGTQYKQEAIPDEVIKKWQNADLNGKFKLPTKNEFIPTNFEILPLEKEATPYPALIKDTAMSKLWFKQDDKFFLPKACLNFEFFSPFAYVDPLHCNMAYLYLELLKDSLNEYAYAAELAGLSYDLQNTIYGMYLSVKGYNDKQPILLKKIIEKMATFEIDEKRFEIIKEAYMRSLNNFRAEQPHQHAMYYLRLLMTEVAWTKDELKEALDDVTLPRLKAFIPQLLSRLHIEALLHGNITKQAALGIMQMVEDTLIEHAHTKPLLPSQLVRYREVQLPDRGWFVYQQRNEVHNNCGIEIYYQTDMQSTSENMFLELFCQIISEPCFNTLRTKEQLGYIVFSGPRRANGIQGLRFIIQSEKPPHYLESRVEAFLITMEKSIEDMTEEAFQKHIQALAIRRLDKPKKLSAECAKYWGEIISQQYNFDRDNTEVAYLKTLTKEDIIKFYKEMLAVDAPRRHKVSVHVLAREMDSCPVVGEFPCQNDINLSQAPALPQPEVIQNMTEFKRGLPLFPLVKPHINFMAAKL
A number is an active result; . = inactive.

SMILES	IDE exosite inh
CCc1sc(N2[C@H](C#N)[C@H](c3ccccc3-c3cccc(F)c3)[C@H]2CO)nc1C	.
CCS(=O)(=O)N1CC(=O)N2[C@H](CO)[C@@H](c3ccc(-c4cccc(F)c4)cc3)[C@@H]2C1	-3.18
COc1ccc2c3c([nH]c2c1)[C@@H](CO)NCC31CN(C(=O)Nc2ccc(F)cc2F)C1	.
COc1ccccc1-c1ccc([C@@H]2[C@@H](CO)N(C(=O)C3CCC3)[C@H]2C#N)cc1	-6.5
COc1ccc(-c2ccc([C@H]3[C@H]4CN(CC5CCOCC5)CCCCN4[C@H]3CO)cc2)cc1	.
O=C(Nc1ccccc1)N1CCCCN2[C@H](C1)[C@@H](c1ccc(C#Cc3ccccc3)cc1)[C@@H]2CO	.
C[C@@H]1CN([C@H](C)CO)C(=O)c2c(c3ccccc3n2C)-c2ccccc2CO[C@@H]1CN(C)S(=O)(=O)c1ccccc1C#N	.
C[C@@H]1CN([C@H](C)CO)C(=O)c2cc(NC(=O)Nc3cccc4ccccc34)ccc2O[C@@H](C)CCCCO[C@@H]1CN(C)S(=O)(=O)c1cn(C)cn1	-7.1
C[C@@H]1CN([C@H](C)CO)C(=O)CCCn2cc(nn2)CO[C@H]1CN(C)Cc1ccccc1	.
CO[C@@H](CN(C)Cc1nccs1)[C@@H](C)CN([C@@H](C)CO)S(=O)(=O)c1ccc(F)cc1	.
CCS(=O)(=O)N1CCCCN2[C@H](C1)[C@H](c1ccc(C#Cc3ccccn3)cc1)[C@@H]2CO	.
CCC(=O)N1CCCCN2[C@H](CO)[C@H](c3ccc(C#Cc4ccccc4F)cc3)[C@H]2C1	.
O=C(CN1CCOCC1)N1CCCCN2[C@H](CO)[C@@H](c3ccc(-c4ccccc4)cc3)[C@H]2C1	.
O=C(Nc1ccc2c(c1)[C@H]1C[C@@H](CC(=O)N3CCOCC3)O[C@H](CO)[C@H]1O2)Nc1ccccc1F	.
Cc1ccccc1-c1ccc([C@H]2[C@@H](CO)N3CCCCN(C(=O)CN4CCOCC4)C[C@@H]23)cc1	.
COCC(=O)N(C[C@H]1N[C@H](CO)[C@H]1c1ccc(-c2ccccc2)cc1)C(C)C	.
CNC[C@H]1Oc2c(NS(=O)(=O)c3ccc(Cl)cc3)cccc2C(=O)N([C@@H](C)CO)C[C@H]1C	.
CCCNC(=O)N1CC(=O)N2[C@H](CO)[C@H](c3ccc(C#Cc4cccc(OC)c4)cc3)[C@@H]2C1	.
Cc1cccc(-c2ccc([C@@H]3[C@H]4CN(C(=O)NC5CCCCC5)CC(=O)N4[C@H]3CO)cc2)c1	-16
C[C@H]1CN([C@@H](C)CO)C(=O)CCCn2cc(nn2)CO[C@@H]1CN(C)C(=O)Nc1ccc2c(c1)OCO2	.
CC(C)CC#Cc1ccc([C@@H]2[C@H](CO)N3C(=O)CN(C(=O)c4ccc5c(c4)OCO5)C[C@@H]23)cc1	.
O=S(=O)(c1ccccc1F)N1CCCCN2[C@H](CO)[C@H](c3ccc(-c4cncnc4)cc3)[C@@H]2C1	.
O=C(c1ccncc1)N1CC(=O)N2[C@@H](CO)[C@H](c3ccc(-c4ccccc4F)cc3)[C@@H]2C1	-4.82
C/C=C/c1ccc([C@@H]2[C@@H](CO)N3C(=O)CN(C(=O)NC4CCCC4)C[C@@H]23)cc1	-3.19
O=C(c1ccc(F)cc1)N1CCCCN2[C@@H](CO)[C@@H](c3ccc(/C=C/c4ccccc4)cc3)[C@@H]2C1	.
SMILES	IDE exosite inh
CCS(=O)(=O)N1Cc2cc(C(=O)NCCOC)nc(-c3cccc(-c4ccncc4)c3)c2[C@@H]1CCO	.
O=C(NC1CCCCC1)N1CC(=O)N2[C@H](CO)[C@@H](c3ccc(-c4ccncc4)cc3)[C@H]2C1	.
C[C@@H]1CN([C@H](C)CO)C(=O)c2cc(C3=CCCCC3)cnc2O[C@H]1CN(C)S(=O)(=O)c1cn(C)cn1	.
CN1C[C@H]2[C@@H](c3ccccc31)[C@@H](CO)N2Cc1ccccc1Cl	.
CO[C@@H]1CN(C)C(=O)c2ccc(NS(C)(=O)=O)cc2OC[C@@H](C)N(C(=O)CN(C)C)C[C@@H]1C	.
COCC(=O)N1CC(=O)N2[C@H](C1)[C@H](c1ccc(-c3ccccc3F)cc1)[C@@H]2CO	.
CCS(=O)(=O)Nc1ccc2c(c1)C(=O)N(C)[C@H]1CC[C@H](CC(=O)NC3CCCCC3)O[C@H]1CO2	.
CCCNC(=O)N(C)C[C@H]1Oc2ncc(C#CC3CCCCC3)cc2C(=O)N([C@@H](C)CO)C[C@@H]1C	.
Cc1cccc(-c2ccc([C@@H]3[C@@H](CO)N4CCCCN(C(=O)c5cccnc5)C[C@@H]34)cc2)c1	-3.3
COc1ccccc1-c1ccc([C@@H]2[C@H](CO)N3CCCCN(S(=O)(=O)c4cn(C)cn4)C[C@@H]23)cc1	-13
COc1cccc(-c2ccc([C@@H]3[C@H](C#N)N(C(=O)c4ccccn4)[C@H]3CO)cc2)c1	.
CO[C@H]1CC[C@H]2CCOc3ccc(C#N)cc3C(=O)N(C)C[C@@H](c3ccccc3)CC(=O)N(C)C[C@H]1O2	.
COCC(=O)N1CCCCN2[C@H](CO)[C@@H](c3ccc(-c4ccccc4)cc3)[C@H]2C1	.
Cc1cccc(-c2ccc([C@H]3[C@@H](CO)N4C(=O)CN(C(=O)Cc5ccccn5)C[C@@H]34)cc2)c1	-11
O=C(c1ccccc1F)N1CC(=O)N2[C@H](CO)[C@H](c3ccc(C#Cc4ccc(F)cc4)cc3)[C@H]2C1	.
OC[C@@H]1[C@H](c2ccc(C#Cc3ccccc3)cc2)[C@H]2CN(CC3CCOCC3)CCCCN12	-4.38
COc1ccc(C#Cc2ccc([C@H]3[C@H](CO)N4C(=O)CN(C(=O)c5ccncc5)C[C@@H]34)cc2)cc1	.
O=C(CN1CCOCC1)N1CCCCN2[C@H](CO)[C@H](c3ccc(-c4ccccc4F)cc3)[C@@H]2C1	.
N#C[C@@H]1[C@H](c2ccccc2C2=CCCCC2)[C@H](CO)N1C(=O)c1cccc(F)c1	.
C[C@H](CO)N1C[C@H](C)[C@H](CN(C)S(C)(=O)=O)Oc2ccc(NC(=O)NC3CCCCC3)cc2C1=O	.
O=C(C1CCCCC1)N1CC(=O)N2[C@H](C1)[C@@H](c1ccc(-c3ccccc3F)cc1)[C@@H]2CO	.
COc1ccc(-c2ccc([C@@H]3[C@@H](CO)N(C(=O)c4cccnc4)[C@H]3C#N)cc2)cc1	.
COc1ccccc1-c1ccccc1[C@H]1[C@@H](C#N)N(C(=O)C2CCC2)[C@H]1CO	.
C[C@@H]1CCCCO[C@@H](CN(C)C(=O)c2ccncc2)[C@H](C)CN([C@H](C)CO)C(=O)c2cc(NS(=O)(=O)c3cccs3)ccc2O1	.
N#C[C@H]1[C@@H](c2ccc(C#CC3CC3)cc2)[C@@H](CO)N1C(=O)c1cccc(F)c1	.
SMILES	IDE exosite inh
COc1ccccc1-c1ccc([C@H]2[C@@H](CO)N3CCCCN(C(=O)CN4CCOCC4)C[C@H]23)cc1	.
COc1ccccc1-c1ccc([C@@H]2[C@@H](CO)N3CCCCN(S(=O)(=O)c4cn(C)cn4)C[C@@H]23)cc1	-15
CN1C(=O)c2cc(NS(=O)(=O)c3cccc(F)c3)ccc2OC[C@H]2O[C@@H](CC(=O)NCCN3CCCCC3)CC[C@H]21	.
O=C(CN1CCOCC1)N1CCCCN2[C@@H](CO)[C@H](c3ccc(C#Cc4ccccc4)cc3)[C@@H]2C1	-7.1
O=C(C1CCCCC1)N1CC(=O)N2[C@@H](CO)[C@@H](c3ccc(-c4cccnc4)cc3)[C@@H]2C1	.
COc1ccccc1C#Cc1ccc([C@H]2[C@@H](CO)N3CCCCN(C(=O)C4CCC4)C[C@@H]23)cc1	-7.6
CNC[C@H]1OCCCC[C@H](C)Oc2ccc(N)cc2C(=O)N([C@H](C)CO)C[C@@H]1C	.
COc1ccc2c3c([nH]c2c1)[C@@H](CO)N(C(=O)c1ccncc1)CC31CN(C)C1	.
